Data on one compound can be found in ChEMBL document CHEMBL2218924, “A broad activity screen in support of a chemogenomic map for kinase signalling research and drug discovery” (Biochem J, 2013).

Experiment [1] addresses Tyrosine-protein kinase SYK (Homo sapiens) (UniProt P43405). To be noted: at 10 µM.
Experiment [2] addresses T1, Mitogen-activated protein kinase kinase kinase 7 (Homo sapiens) (UniProt O43318).
T1 sequence (whole entry): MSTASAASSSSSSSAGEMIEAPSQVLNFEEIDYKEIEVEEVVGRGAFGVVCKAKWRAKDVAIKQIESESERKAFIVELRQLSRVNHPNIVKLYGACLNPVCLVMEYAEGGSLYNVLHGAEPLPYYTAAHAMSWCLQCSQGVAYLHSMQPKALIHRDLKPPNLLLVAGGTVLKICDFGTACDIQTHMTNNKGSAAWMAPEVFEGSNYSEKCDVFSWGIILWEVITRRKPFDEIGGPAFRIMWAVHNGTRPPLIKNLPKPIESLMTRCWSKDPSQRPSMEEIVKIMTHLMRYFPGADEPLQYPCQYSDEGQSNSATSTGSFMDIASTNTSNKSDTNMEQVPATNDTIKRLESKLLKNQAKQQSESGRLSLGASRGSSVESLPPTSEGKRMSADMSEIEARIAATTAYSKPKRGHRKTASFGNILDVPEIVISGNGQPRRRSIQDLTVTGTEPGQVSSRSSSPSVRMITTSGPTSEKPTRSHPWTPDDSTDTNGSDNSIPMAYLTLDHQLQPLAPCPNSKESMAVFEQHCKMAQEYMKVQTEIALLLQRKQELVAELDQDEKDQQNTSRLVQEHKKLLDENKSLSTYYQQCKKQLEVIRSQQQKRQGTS
To be noted: at 1 µM.

Experiment [3] has as its target T1, Mitogen-activated protein kinase kinase kinase 7 (Homo sapiens). Particulars: at 10 µM.
Experiment [4] concerns the target T2, Serine/threonine-protein kinase TAO1 (Homo sapiens) (UniProt Q7L7X3).
T2 sequence (whole entry): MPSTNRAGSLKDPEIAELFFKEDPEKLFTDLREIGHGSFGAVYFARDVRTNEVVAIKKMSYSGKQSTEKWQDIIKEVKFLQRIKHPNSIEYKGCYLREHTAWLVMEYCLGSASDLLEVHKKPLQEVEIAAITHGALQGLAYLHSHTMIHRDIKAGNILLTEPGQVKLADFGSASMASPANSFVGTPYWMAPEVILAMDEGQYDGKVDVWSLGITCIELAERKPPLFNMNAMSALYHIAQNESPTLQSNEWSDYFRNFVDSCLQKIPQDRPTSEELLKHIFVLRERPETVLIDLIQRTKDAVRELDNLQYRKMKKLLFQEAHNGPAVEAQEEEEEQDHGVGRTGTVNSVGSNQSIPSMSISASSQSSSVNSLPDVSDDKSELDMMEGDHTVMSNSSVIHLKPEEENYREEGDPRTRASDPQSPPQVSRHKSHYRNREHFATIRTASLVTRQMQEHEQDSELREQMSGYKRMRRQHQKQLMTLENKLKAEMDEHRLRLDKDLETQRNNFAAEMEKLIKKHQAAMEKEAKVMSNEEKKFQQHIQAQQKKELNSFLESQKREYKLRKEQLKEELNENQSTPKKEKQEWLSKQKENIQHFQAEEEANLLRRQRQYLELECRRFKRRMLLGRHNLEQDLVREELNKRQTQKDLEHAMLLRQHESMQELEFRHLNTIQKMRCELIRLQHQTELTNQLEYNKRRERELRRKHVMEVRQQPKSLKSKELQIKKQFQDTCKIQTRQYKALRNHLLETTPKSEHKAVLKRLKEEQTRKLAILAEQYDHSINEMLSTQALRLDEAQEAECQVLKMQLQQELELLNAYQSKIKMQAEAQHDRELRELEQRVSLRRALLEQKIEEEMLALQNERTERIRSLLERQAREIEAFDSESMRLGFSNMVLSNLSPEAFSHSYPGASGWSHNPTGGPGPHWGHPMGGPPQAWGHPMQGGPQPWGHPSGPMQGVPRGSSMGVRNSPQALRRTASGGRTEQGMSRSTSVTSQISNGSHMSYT
To be noted: at 1 µM.

Experiment [5] has as its target T2, Serine/threonine-protein kinase TAO1 (Homo sapiens). Particulars: at 10 µM.
In experiment [6] the target is T3, Serine/threonine-protein kinase TAO2 (Homo sapiens) (UniProt Q9UL54).
T3 sequence (whole entry): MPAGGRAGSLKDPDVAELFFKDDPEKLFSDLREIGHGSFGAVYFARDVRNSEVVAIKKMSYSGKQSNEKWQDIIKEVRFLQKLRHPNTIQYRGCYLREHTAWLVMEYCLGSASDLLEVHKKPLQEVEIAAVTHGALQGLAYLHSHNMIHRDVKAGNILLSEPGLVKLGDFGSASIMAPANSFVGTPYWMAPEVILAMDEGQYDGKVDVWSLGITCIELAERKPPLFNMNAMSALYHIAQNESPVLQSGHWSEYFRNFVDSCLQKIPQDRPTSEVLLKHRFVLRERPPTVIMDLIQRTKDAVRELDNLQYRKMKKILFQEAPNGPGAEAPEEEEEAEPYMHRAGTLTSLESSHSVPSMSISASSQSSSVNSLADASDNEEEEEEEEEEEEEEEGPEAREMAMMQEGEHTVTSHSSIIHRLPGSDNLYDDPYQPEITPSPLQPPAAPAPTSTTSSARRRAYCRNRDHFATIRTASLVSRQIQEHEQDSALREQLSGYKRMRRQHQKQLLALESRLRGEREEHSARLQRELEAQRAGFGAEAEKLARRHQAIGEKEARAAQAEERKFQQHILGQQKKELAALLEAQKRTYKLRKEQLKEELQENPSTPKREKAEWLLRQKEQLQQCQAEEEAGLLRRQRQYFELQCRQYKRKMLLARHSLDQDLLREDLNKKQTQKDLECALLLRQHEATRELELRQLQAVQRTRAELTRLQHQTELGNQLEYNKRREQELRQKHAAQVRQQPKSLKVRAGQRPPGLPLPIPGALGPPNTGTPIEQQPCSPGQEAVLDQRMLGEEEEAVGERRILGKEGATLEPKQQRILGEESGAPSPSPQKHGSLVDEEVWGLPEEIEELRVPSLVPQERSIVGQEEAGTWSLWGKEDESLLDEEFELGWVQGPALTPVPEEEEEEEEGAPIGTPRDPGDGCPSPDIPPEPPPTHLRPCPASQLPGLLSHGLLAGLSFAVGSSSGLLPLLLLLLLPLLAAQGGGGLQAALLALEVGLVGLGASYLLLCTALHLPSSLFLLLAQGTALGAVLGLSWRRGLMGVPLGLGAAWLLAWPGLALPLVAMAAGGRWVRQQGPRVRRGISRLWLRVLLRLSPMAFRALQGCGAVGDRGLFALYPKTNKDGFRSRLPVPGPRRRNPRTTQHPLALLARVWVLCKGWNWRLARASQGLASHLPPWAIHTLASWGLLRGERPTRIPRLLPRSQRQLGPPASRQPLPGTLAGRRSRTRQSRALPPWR
To be noted: at 1 µM.

In experiment [7] the target is T3, Serine/threonine-protein kinase TAO2 (Homo sapiens). Particulars: at 10 µM.
Experiment [8] deals with T4, Serine/threonine-protein kinase TAO3 (Homo sapiens) (UniProt Q9H2K8).
T4 sequence (whole entry): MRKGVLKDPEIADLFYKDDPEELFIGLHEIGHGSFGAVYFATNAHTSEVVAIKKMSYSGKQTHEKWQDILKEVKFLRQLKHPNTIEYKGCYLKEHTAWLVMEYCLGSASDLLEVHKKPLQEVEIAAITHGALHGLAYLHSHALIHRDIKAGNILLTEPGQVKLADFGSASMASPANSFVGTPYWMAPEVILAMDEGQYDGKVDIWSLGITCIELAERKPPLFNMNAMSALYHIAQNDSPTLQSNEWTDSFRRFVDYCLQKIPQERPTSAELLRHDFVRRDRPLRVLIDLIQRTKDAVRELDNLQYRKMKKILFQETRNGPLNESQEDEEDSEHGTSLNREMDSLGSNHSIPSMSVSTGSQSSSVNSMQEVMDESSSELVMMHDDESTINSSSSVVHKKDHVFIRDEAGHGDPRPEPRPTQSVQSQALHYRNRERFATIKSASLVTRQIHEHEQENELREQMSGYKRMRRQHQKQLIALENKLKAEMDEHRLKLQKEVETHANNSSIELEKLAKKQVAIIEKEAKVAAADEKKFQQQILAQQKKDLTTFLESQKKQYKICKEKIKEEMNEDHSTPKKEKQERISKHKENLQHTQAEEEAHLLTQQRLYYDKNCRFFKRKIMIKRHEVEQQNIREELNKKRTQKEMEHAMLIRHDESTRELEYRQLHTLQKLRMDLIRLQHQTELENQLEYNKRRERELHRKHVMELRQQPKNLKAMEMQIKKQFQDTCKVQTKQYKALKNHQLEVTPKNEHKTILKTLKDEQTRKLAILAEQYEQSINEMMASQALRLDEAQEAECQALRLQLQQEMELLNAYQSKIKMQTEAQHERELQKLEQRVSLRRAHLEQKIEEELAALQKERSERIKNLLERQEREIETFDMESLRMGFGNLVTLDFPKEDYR
To be noted: at 1 µM.

Experiment [9] concerns the target T4, Serine/threonine-protein kinase TAO3 (Homo sapiens). Particulars: at 10 µM.
Experiment [10] concerns the target T5, Serine/threonine-protein kinase TBK1 (Homo sapiens) (UniProt Q9UHD2).
T5 sequence (whole entry): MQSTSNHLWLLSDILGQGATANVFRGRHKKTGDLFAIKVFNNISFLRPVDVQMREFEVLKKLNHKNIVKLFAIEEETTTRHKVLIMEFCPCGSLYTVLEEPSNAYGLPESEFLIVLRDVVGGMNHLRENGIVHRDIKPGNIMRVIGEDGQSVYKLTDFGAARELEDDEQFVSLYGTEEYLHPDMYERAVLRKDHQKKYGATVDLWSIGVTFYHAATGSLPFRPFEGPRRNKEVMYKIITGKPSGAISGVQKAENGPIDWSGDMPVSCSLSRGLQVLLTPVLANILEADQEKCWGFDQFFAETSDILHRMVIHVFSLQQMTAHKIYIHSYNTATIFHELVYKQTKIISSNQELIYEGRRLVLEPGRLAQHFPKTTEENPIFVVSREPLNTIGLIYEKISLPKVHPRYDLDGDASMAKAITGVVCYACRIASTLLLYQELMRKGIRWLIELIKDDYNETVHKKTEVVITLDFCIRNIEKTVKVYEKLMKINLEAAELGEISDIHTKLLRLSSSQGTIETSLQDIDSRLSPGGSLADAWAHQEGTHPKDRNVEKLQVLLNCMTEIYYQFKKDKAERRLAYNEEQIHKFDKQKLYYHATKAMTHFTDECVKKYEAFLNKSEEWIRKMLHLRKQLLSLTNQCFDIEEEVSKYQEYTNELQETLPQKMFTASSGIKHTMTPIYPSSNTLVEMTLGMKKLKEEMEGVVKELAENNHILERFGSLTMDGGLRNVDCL
To be noted: at 1 µM.

For the compound `CC[n+]1c(/C=C/N(C)c2ccccc2)n(-c2ccccc2)c2ccc(-c3nc4ccccc4s3)cc21`, the residual activity is 46% in experiment [1]; 100% in experiment [2]; 102% in [3]; 93% in experiment [4]; 78% in experiment [5]; 100% in experiment [6]. Further, the residual activity in experiment [7] amounted to 60%; in [8] it was 95%; in [9], 62%; in experiment [10] it was 104%.
